In all, about 330,000 compounds went through this assay and about 40 (0.01%) were called active. Entries that show only a call come without a potency. This is one part of a sample in which actives are shown more often than they occur. A number with no mark means an inactive call. Calls come from the whole dose curve; as a rule, active = well fitted inhibition curve with a large enough effect; inconclusive = small, poorly fitted or top-dose-only effect, or effect the other way; inactive = flat fitted curve, though single readings scatter.
Potency is the fitted concentration of half-maximal effect.

Chain of Ubiquitin carboxyl-terminal hydrolase 2 (Homo sapiens) (O75604 whole entry, looked up): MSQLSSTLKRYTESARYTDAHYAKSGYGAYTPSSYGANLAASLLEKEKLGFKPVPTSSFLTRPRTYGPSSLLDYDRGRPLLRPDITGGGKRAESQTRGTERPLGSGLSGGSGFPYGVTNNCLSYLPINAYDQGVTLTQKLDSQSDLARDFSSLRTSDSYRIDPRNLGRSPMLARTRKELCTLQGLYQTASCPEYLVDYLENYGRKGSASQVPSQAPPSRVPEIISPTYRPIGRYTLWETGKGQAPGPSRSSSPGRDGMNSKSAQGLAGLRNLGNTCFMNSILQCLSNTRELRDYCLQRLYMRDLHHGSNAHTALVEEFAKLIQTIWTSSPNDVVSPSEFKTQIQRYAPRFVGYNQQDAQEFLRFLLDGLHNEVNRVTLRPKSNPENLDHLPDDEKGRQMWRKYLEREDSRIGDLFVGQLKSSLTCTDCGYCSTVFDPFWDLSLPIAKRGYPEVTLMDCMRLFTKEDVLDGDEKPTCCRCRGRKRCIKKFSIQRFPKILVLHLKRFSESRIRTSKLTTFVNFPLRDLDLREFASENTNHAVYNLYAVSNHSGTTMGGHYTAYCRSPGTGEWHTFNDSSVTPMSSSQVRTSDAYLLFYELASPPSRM

The assay concerns the target Ubiquitin carboxyl-terminal hydrolase 2 (Homo sapiens) (UniProt O75604). Description: qHTS Assay for Inhibitors of Ubiquitin-specific Protease USP2a Using CHOP2 as the Reporter. The following applies: USP2 core, Ub-CHOP2 coupled fluorogenic reporter, 485/531; series mostly up to 38.3 µM. An outline of the steps: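 USP2 core (10nM final) preincubated 30min RT with compound in 20mM Tris-HCl pH 8.0, 2mM CaCl2, 2mM beta-mercaptoethanol, 0.05% CHAPS; 25nM Ub-CHOP2 plus 25nM reporter substrate added, fluorescence (Ex485/Em531) read after 60min.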
Consider `O=C1OC2(CCCCC2)CC2=C1C1O[C@](c3ccsc3)(Cc3ccccc31)O2`, for which the activity change, negative = inhibition is -1.62% [at 7.66 µM].

Turning to `COc1cccc(CNC(=O)COc2cc(O)c3c(c2)OC(C)(C)CC3=O)c1`, the activity change, negative = inhibition result is “inactive”.

As for `Cc1cccc(N2CCN(Cc3nc(C4CC4)no3)CC2)n1`, the activity change, negative = inhibition result is “inactive”.

Turning to `Cc1cc(C(F)(F)F)c(C#N)c(SCC(=O)NC2CC2)n1`, the activity change, negative = inhibition entry was “inactive”.

For `C#CCOCCOCCOCCNc1nc(N2CCN(C(=O)C([C@@H](C)O)n3cc([C@@H](N)CCCCN)nn3)CC2)nc(N2CCN(C(=O)[C@H](CCCCN)n3cc(CN)nn3)CC2)n1` (stereo not given in full), the activity change, negative = inhibition result was “inactive”.

For the compound `Cc1ccc(NC(=O)Cn2cnc3c(OCc4ccccc4)ncnc32)cc1C`, the activity change, negative = inhibition result was “inactive”.

For the compound `CCC(=O)Nc1c(S(=O)(=O)c2ccccc2)c2nc3ccccc3nc2n1Cc1ccccc1`, the activity change, negative = inhibition entry is “inactive”.

In the case of `CO[C@H]1[C@@H]2C=CO[C@@H](O[C@H]3O[C@@H](CO)[C@H](O)[C@@H](O)[C@@H]3O)[C@@H]2[C@@]2(CO)O[C@@H]12`, the activity change, negative = inhibition result was “inactive”.

In the case of `COC(c1ccccc1)(c1ccccc1)C(Oc1nc(C)cc(C)n1)C(=O)O` (stereo not given), the activity change, negative = inhibition entry is “inactive”.

For `CCOC(=O)C1(CCOc2ccccc2)CCN(Cc2ccc(C#CCCO)cc2)CC1`, the activity change, negative = inhibition entry is “inactive”.

On to `Cc1cc(N2CCN(c3ccc(F)cc3)CC2)n2ncnc2n1`, for which the activity change, negative = inhibition result is “inactive”.

Consider `CCN(CC(=O)Nc1ccc(NC(C)=O)cc1)C(=O)C1CC(=O)N(Cc2ccc(C)cc2)C1` (stereo not given), for which the activity change, negative = inhibition result is “inactive”.

Take `Cc1ccc(S(=O)(=O)CC(=O)Nc2sc(C)c(C)c2C(N)=O)cc1`: the activity change, negative = inhibition entry was “inactive”.

In the case of `CCOc1ccc(NC(=O)c2ccc(NC(=O)COC(=O)c3ccc(NC(=O)CC#N)cc3)cc2)cc1`, the Potency is 7.94 µM (active).

Turning to `Cc1ccc(C(=O)N/C(=C/c2ccco2)C(=O)NCCc2c[nH]c3ccccc23)cc1C`, the activity change, negative = inhibition entry is “inactive”.

Turning to `COc1ccc(C(=O)C2CCCN(C(=O)c3cc(C)on3)C2)cc1F` (stereo not given), the activity change, negative = inhibition result was “inactive”.

As for `c1ccc2c(c1)C(=NC1CCCCC1)NC2=NC1CCCCC1`, the activity change, negative = inhibition result was “inactive”.

Consider `COc1ccc(/C=C/C(=O)c2ccc(NS(=O)(=O)c3ccc(C)cc3)cc2)cc1O`, for which the activity change, negative = inhibition result is “inactive”.

Turning to `O=c1[nH]c(=S)[nH]c2[nH]c(=S)[nH]c12`, the activity change, negative = inhibition result is “inactive”.

`Cc1c(C=O)c2ccccn2c1C(=O)c1ccncc1`: the activity change, negative = inhibition entry was “inactive”.

Regarding `CCCCNC(=O)C(C)N(CCN(C)C)C(=O)CCCCCN1C(=O)NC(c2ccc(Cl)cc2)C(C(=O)OCc2ccccc2)=C1C` (stereo not given), the activity change, negative = inhibition result is “inactive”.

For `Cn1c(SCC(=O)Nc2nccs2)nnc1-c1cccnc1`, the activity change, negative = inhibition entry is “inactive”.

As for `CCN(CC)CCN1C(=O)C(=O)/C(=C(/O)c2cnn(-c3ccccc3)c2C)C1c1cccs1` (stereo not given), the activity change, negative = inhibition entry was “inactive”.

For `COC(=O)c1ccccc1Oc1c(F)c(F)nc(N2CCOCC2)c1F`, the activity change, negative = inhibition result was “inactive”.

In the case of `COc1ccc(-c2nc3cc(C)ccn3c2NC2CCCCC2)cc1SC1CCCCC1`, the activity change, negative = inhibition entry is “inactive”.

Take `O=C(CCl)Nc1ccc(Sc2ccc(NC(=O)CCl)cc2)cc1`: the activity change, negative = inhibition result is “inactive”.

In the case of `CSc1ccc(NC(=O)N2CC(C)OC(C)C2)cc1` (stereo not given), the activity change, negative = inhibition result was “inactive”.

Turning to `Cc1ccc(NC(=O)C2CCC(C(C)(C)C)CC2)cc1S(=O)(=O)N1CCOCC1` (stereo not given), the activity change, negative = inhibition result is “inactive”.

Turning to `CC(c1ccco1)N(C(=O)Nc1ccccc1)C1CCCCC1` (stereo not given), the activity change, negative = inhibition result is “inactive”.

Take `Cc1ccc(N(Cc2cc(=O)[nH]c3ccccc23)C(=O)CCl)cc1`: the activity change, negative = inhibition result was “inactive”.

Take `C=CCn1cc(Cl)cc(C(=O)Nc2ccccc2)c1=O`: the activity change, negative = inhibition result was “inactive”.

For the compound `Cc1ccc(-n2c(SCC(=O)N3CCC(C(=O)O)CC3)nc3ccccc3c2=O)cc1C`, the activity change, negative = inhibition result was “inactive”.

Consider `COc1ccc2nc(NC3=NCN(CC4CCCO4)CN3)nc(C)c2c1` (stereo not given), for which the activity change, negative = inhibition result was “inactive”.

Regarding `O=C(c1cccs1)n1nc(NCc2ccccc2)nc1NCc1ccccc1`, the activity change, negative = inhibition entry is “inactive”.

`Cc1ccc(NC(=O)CCC(=O)c2ccc(Br)cc2)cc1`: the activity change, negative = inhibition result is “inactive”.

In the case of `CCOc1nc(OCC)nc(-n2cc(-c3ccccc3)nn2)n1`, the activity change, negative = inhibition entry was “inactive”.

On to `CCOCCOCCC(C(=O)O)P(=O)(c1ccccc1)c1ccccc1` (stereo not given), for which the activity change, negative = inhibition entry was “inactive”.

For the compound `CCC(C)c1ccc(NC(=S)NCc2ccccn2)cc1` (stereo not given), the activity change, negative = inhibition entry is “inactive”.

For the compound `CCOC(=O)C(CC)/C(C)=N\NC(=O)c1cccc(C)c1` (stereo not given), the activity change, negative = inhibition entry is “inactive”.

In the case of `O=C(CN1CCOCC1)N1CCCc2c1c(=O)oc1ccc(OCc3ccccc3)cc21`, the activity change, negative = inhibition entry was “inactive”.

For `Cc1cc2c(c(=O)n1Cc1ccccc1)C1O[C@](CCCCN3C(=O)c4ccccc4C3=O)(Cc3ccccc31)O2`, the activity change, negative = inhibition is -1.2% [at 7.66 µM].

As to `Cc1ccc(C2=NN(C(=O)CSc3nc(N)cc(N)n3)C(c3ccco3)C2)cc1` (stereo not given), the activity change, negative = inhibition entry was “inactive”.

Take `Cc1cccc(C)c1NC(=O)C1(C)c2cccc[n+]2CC(=O)N1Cc1cccs1` (stereo not given): the activity change, negative = inhibition result is “inactive”.

As for `CC(C)(C)n1ncc2c(=O)n(Cc3ccc(Cl)cc3)cnc21`, the activity change, negative = inhibition result is “inactive”.

Turning to `CC(=O)C1=C(C)NC(=O)NC1c1cc(Br)ccc1OCC#N` (stereo not given), the activity change, negative = inhibition result is “inactive”.

Turning to `CSc1nc(-c2ccco2)nn1C(=O)c1ccccc1Cl`, the activity change, negative = inhibition entry was “inactive”.

Consider `O=C(CC1SC(=Nc2ccccc2)N(Cc2ccccn2)C1=O)Nc1cccc(Cl)c1` (stereo not given), for which the activity change, negative = inhibition entry is “inactive”.

Regarding `CCOC(=O)N1CCN(S(=O)(=O)c2ccc3c(c2)C(C)C(=O)N3)CC1` (stereo not given), the activity change, negative = inhibition result is “inactive”.

Take `Cc1ccc(C2(C(F)(F)F)N=C3Sc4cc(C)cc(C)c4N3C(=O)N2)cc1` (stereo not given): the activity change, negative = inhibition entry was “inactive”.

Regarding `CN(C)CCCNc1c2c(c(C#N)c3nc4ccccc4n13)CCC2`, the activity change, negative = inhibition entry was “inactive”.

In the case of `CN(C)/C=C(/C(=O)c1ccc(Cl)cc1)S(=O)(=O)c1ccccc1`, the activity change, negative = inhibition result is “inactive”.

Regarding `CCC(C)n1c(-c2cc(OC)c(OC)c(OC)c2)nc2nc3ccccc3nc21` (stereo not given), the activity change, negative = inhibition result is “inactive”.

On to `COc1ccc(OC)c(-c2c(=O)n(OCc3ccccc3Br)c3ccccc3[n+]2[O-])c1`, for which the activity change, negative = inhibition entry was “inactive”.

As to `COc1ccc(CCOC(=O)CNC(=O)c2ccc(Cl)cc2Cl)cc1`, the activity change, negative = inhibition entry was “inactive”.

For the compound `CCCCN(CCCC)CCCNC(=O)CN1C(=O)COc2ccc(S(=O)(=O)N3CCC(C)CC3)cc21`, the activity change, negative = inhibition result is “inactive”.

Consider `O=c1c2ccccc2[nH]c(=S)n1CCN1CCC(=C(c2ccc(F)cc2)c2ccc(F)cc2)CC1`, for which the activity change, negative = inhibition result was “inactive”.

Consider `Cn1nnnc1NCc1ccc(Cl)c(Cl)c1`, for which the activity change, negative = inhibition entry is “inactive”.

`COC(=O)c1cccc([N+](=O)[O-])c1CS(=O)(=O)c1ccc(C)cc1`: the activity change, negative = inhibition result was “inactive”.

In the case of `Cc1cc(C)c(NC(=O)CSc2nc3ccncc3[nH]2)c(C)c1`, the activity change, negative = inhibition result is “inactive”.

Consider `Cn1c(CC(=O)NNC(=O)c2ccccc2F)nc2ccccc21`, for which the activity change, negative = inhibition entry was “inactive”.

The record behind these values is PubChem BioAssay AID463254 (National Center for Advancing Translational Sciences (NCATS), 2010).
